Source: PubChem BioAssay (NCI)
This is part of a sample that, as a whole, favours compounds with a hit. Of some 83,000 tested, about 20% had one in any assay.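 Assay: single dose, 48 h. Readout: percent growth (0 = no net growth; negative = cell death). Active: <10.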 Values without a mark were called inactive. The source made the active and inactive calls.

Each molecule was assayed on BT-549 breast (assay: NCI-60 one-dose screen, 48 h (100 = growth as untreated, 0 = no growth, -100 = all killed)). Details: 10 µM unless noted.
Procedure: Growth inhibition of the BT-549 human tumor cell line is measured as a screen for anti-cancer activity. Cells are grown in 96 well plates and exposed to the test compound for 48 hours. Compounds are tested at a single concentration, which is 10^-5 M for most compounds. The reported endpoint is percent growth (GI% or GIPRCNT), where numbers from 0 - 100% represent growth inhibition, and numbers from -100% - 0 represent cell death. For example, a value of 40 represents 60% growth inhibition. A value of 0 means no net growth occurred over the course of the experiment. A value of -40 indicates 40% of cells at the beginning of the experiment died by the end of the experiment. A value of -100 means all cells are dead at the end of the experiment.
NCI-60 Human Tumor Cell Lines Screen was performed using the standard one-dose NCI protocol, which is described in more detail at https://dtp.cancer.gov/discovery_development/nci-60/default.htm.
Compounds with GIPRCNT values below 10 were considered active. Activity score was based on GIPRCNT using the following formula: […]
Score is 0 for GIPRCNT values of 100 or above, 50 for GIPRCNT values of 0, and 100 for GIPRCNT values of -100.

Point of comparison: `NS(=O)(=O)c1ccc(Nc2nc(N/N=C/c3ccc(Cl)cc3)nc(Nc3ccccc3)n2)cc1`, growth 74.9%. Against it:
- CCOC(=O)C(=O)CC(=O)N1C(=S)NC(=O)C1CC(C)C (stereo not given) — higher, 87.5%
- Cc1ccc2sc3c(c2c1)OC(N)=C(C#N)C3c1ccc(Cl)cc1 (stereo not given) — lower, 26.3%
- COc1ccc([C@@H]2c3[nH]c4ccccc4c3C[C@H]3C(=O)N(C4CCN(CC5CCCCC5)CC4)CC(=O)N23)c(OC)c1 — higher, 80.3%
- CCCCc1nc(/C=N/Nc2nc(Nc3ccccc3)nc(Nc3ccc(S(N)(=O)=O)cc3)n2)c(Cl)[nH]1 — lower, 47.9%
- CC(=O)C1=C(C)NC(NN)=NC1c1cccc(Cl)c1 (stereo not given) — higher, 119%
- Clc1ccc(N/N=c2/oc3ccccc3cc2-c2cc3ccccc3[nH]2)cc1 — higher, 80.3%
- O=C1CCC(N2C(=O)c3ccc(NS(=O)(=O)c4ccccc4OC(F)(F)F)cc3C2=O)C(=O)N1 (stereo not given) — lower, 14.8%
- NS(=O)(=O)c1ccc(Nc2nc(Nc3ccccc3)nc3nnc(SCC(=O)NC4CCCCC4)n23)cc1 — higher, 104%
- Cn1ccnc1C(=O)/C=C/c1ccc(CNC(=O)c2ccc(F)cc2)cc1 — lower, 43.2%
- COc1cc(/C=N/NC(=O)c2cn(C3CC3)c3c(OC)c(N4CC5CCCNC5C4)c(F)cc3c2=O)ccc1O (stereo not given) — higher, 107%
- Nc1cc(F)ccc1NC(=O)c1ccc(NC(=O)C/C=C/c2cccnc2)cc1 — lower, 26.1%
- CCN1CCN(C(=O)[C@]23CCC(C)(C)C[C@H]2C2=CC[C@@H]4[C@@]5(C)Cc6c([nH]c7ccccc67)C(C)(C)[C@@H]5CC[C@@]4(C)[C@]2(C)CC3)CC1 — higher, 101%
- COc1ccccc1C(=O)Nc1cccc2c1C(=O)C(=O)C=C2 — higher, 96.3%
- COc1ccc(C(=O)c2c(N)c(C#N)cn2-c2ccccc2OC)cc1 — lower, 64.5%
- C[C@H]1c2[nH]c3ccccc3c2C[C@H]2C(=O)N(CCCCCCC(=O)NO)CC(=O)N21 — higher, 96.5%
- O=S(=O)(Nc1cccc2ccccc12)c1ccc(-c2cnc(C3CC3)o2)cc1 — lower, 21.3%
- O=C(CN1CCN(c2cc(=O)[nH]c3ccc(F)cc23)CC1)Nc1ccc(Cl)cc1 — lower, 47.6%
- COc1ccc(S(=O)(=O)NCCCNc2nccc(-c3[nH]c(-c4ccccc4)nc3-c3ccc(Cl)c(O)c3)n2)cc1 — higher, 88.3%
- C#CCNC1CCC(c2csc(C#C)n2)=C1C (stereo not given) — higher, 86.3%
- NC(=O)c1c(NC(=O)c2ccc(F)cc2F)sc2c1CCC(=O)C2 — lower, 42.2%
- C[C@H](CCC(=O)NCc1ccc(C(=O)Nc2ccccc2N)cc1)[C@H]1CC[C@H]2[C@@H]3[C@@H](O)C[C@@H]4C[C@H](O)CC[C@]4(C)[C@H]3CC[C@]12C — lower, 54.1%
- NC(N)=Nc1ccc(Nc2cccc(Oc3ccc(Cl)c(C(F)(F)F)c3)c2)cn1 — higher, 76.2%
- O=c1[nH]c2ccccc2cc1CSc1ccccc1Nc1nccc(-c2ccc(Cl)cc2)n1 — higher, 119%
- CC1(C)[C@@H](O)CC[C@]2(C)[C@H]3CC[C@@H]4[C@H]5[C@H](C(=O)/C=C\c6ccccn6)CC[C@]5(O)CC[C@@]4(C)[C@]3(C)CC[C@@H]12 — lower, 36%
- COC(=O)c1ccc(NC2=C/C(=N/S(=O)(=O)c3ccc(C(=O)O)cc3)c3ccccc3C2=O)cc1 — higher, 84.2%
- CCN(CC)c1ccc2c(c1)Oc1nc(N)c(C#N)c(N)c1C2Sc1ccc(C)cc1 (stereo not given) — lower, 58.8%
- Cc1nc(-c2ccccc2O)ccc1C(=O)N=Nc1c(O)[nH]c2ccc(Br)cc12 — higher, 102%
- CC(C)(C)c1ccc(C(=O)Nc2sc3c(c2C(N)=O)CC/C(=N\O)C3)cc1 — lower, 16.2%
- NS(=O)(=O)c1ccc(Nc2nc(SCC(=O)c3ccc(Cl)cc3)nc3c2CCCC3)cc1 — lower, 67.3%
- Cc1ccc(N2C(=O)/C(=C/C=C/c3ccco3)SC2=S)cc1 — higher, 126%
- c1ccc(C(c2nc3ncncc3[nH]2)N2CSc3nc4ccccc4n3C2)cc1 (stereo not given) — higher, 102%
- CCN(CC)c1cn(-c2ccc(S(N)(=O)=O)cc2)nn1 — higher, 109%
- N#Cc1cccc(/C(N)=N/C(N)=N/c2nc3ccccc3s2)c1 — lower, 49.3%
- COc1ccc2c(c1)c(CC(=O)[Se]CC(=O)O)c(C)n2C(=O)c1ccc(Cl)cc1 — higher, 122%
- CC1=NC2=NC(=O)/C(=C3/N=C(C)C=C(c4ccccc4)N3N)NN2C(c2ccccc2)=C1 — higher, 111%
- CCc1cccc2c3c(sc12)C(c1ccc(Cl)cc1)C(C#N)=C(/N=C/c1ccc(Cl)cc1)O3 (stereo not given) — lower, 51.7%

With `CS(=O)(=O)Nc1cc(-c2ccc3ncc(C#N)c(Nc4cccc(Cl)c4F)c3c2)cnc1Cl` the growth was -4.23% (active).
With `COc1ccc([C@@H]2[C@@H](O)C(=O)N2c2cc(OC)c(OC)c(OC)c2)cc1F` the growth was -18.5% (active).
For `Nc1ccccc1NC(=O)c1ccc(NC(=O)C/C=C/c2cccnc2)cn1`, the growth was 3.27% (active).
